Many of the other results were omitted from the sample, so hits are more common in it than they were.
Cruzain inh Det = inhibitors of Trypanosoma cruzi cruzain with detergent. P25779. purified cruzain, Z-FR-AMC fluorescence, 0.01% Triton. Potency, µM, without a hit: max response, negative = inhibition, actives largely listed as inhibitors. actives 0.43% (n = 200,000);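 also: plate controls were neutral wells for no effect and buffer without enzyme for full effect; nearly all actives have a fitted effect of over 40% in size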
Target sequence (P25779 123-467 limits assumed): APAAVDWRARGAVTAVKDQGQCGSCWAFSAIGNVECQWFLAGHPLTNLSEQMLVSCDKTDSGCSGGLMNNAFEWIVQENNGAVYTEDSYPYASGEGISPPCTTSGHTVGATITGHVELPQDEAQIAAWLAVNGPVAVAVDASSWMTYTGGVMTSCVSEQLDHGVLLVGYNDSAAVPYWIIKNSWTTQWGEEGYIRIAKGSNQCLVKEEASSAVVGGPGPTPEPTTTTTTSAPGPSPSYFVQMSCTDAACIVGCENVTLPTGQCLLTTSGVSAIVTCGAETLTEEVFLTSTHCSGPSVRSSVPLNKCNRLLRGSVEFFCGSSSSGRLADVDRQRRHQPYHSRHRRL
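15 min RT preincubation of 1.5 nM cruzain with compound, then 2 uM Z-FR-AMC added; kinetic AMC fluorescence, 60 s delta. Triton X-100 0.01%, pH 5.5.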
Cruzain inh noDet = inhibitors of Trypanosoma cruzi cruzain without detergent | Potency, µM, inactives show max response, negative = inhibition, actives largely listed as inhibitors | P25779 | actives 2.3% (n = 200,000) | purified cruzain, Z-FR-AMC fluorescence, no detergent;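 also: plate controls were enzyme without inhibitor for no effect and buffer without enzyme for full effect; nearly all actives have a fitted effect of over 40% in size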
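Detergent-free condition (0.00005% Triton X-100) in acetate buffer pH 5.5 with DTT. 1.5 nM enzyme and compound were pre-mixed 15 min, then 2 uM Z-FR-AMC substrate added; reaction progress from fluorescence change between first and third reads (60 s).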
NS1 function inh = inhibitors of influenza NS1 protein function. Potency, µM (series often up to 46.1 µM), without a hit: at the top dose activity, positive = more growth. actives 0.4% (n = 270,000). AID 2326; calls by dose curve; also: actives are rising curves; nearly all actives have a fitted effect of over 50% in size
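Read-out: OD600 growth recovery of NS1-expressing budding yeast. Cells grown overnight at 30C in -URA glucose medium, washed, resuspended and diluted 1:100 in 2% galactose assay medium, pH 6.0. Same strain lacking NS1 served as positive control.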
* marks the source's active call; other numbers are inactive results; ? = inconclusive; . = no result shown; [ ] = another dose, or the depositor's remark. Unless noted, calls follow the shape of the dose curve; as a rule, active = well fitted curve in the direction sought with a large enough effect; inconclusive = small, poorly fitted or top-dose-only effect, or another doubt; inactive = no such curve, though single readings can be large; an effect the other way counts as inactive or inconclusive. Potency is read from the fitted curve at half-maximal effect.

SMILES	Cruzain inh Det	Cruzain inh noDet	NS1 function inh
O=C1CS(=O)(=O)C2(C(=O)N(Cc3ccccc3Cl)c3ccccc32)N1c1ccc(F)cc1 (configuration not stated)	-3%	2.5µM*	.
COc1ccccc1NS(=O)(=O)c1ccc(N/N=C/c2c(C)nn(-c3ccccc3)c2N2CCCC2)c([N+](=O)[O-])c1	-1%	3.2µM*	19%
O=C(CSc1nc2cc([N+](=O)[O-])ccc2n1-c1ccccc1)NCc1ccc2c(c1)OCO2	-11%	-14%	4µM*
CC(C)(C)C(=O)[C@H](C(c1ccccc1)N1CCOCC1)N1CCOCC1 (some centres not stated)	5%	3%	-3%
COc1cc2c(cc1NC(=O)/C=C/c1ccc([N+](=O)[O-])cc1)oc1ccccc12	-2%	5µM*	-7%
N#Cc1cccc(NC(=O)CSc2ccc3c4c(cccc24)C(=O)c2ccccc2-3)c1	2%	10µM*	8%
CC(=O)N1CCC2(CC1)CN(Cc1ccc(C#N)cc1)C2	0%	-10%	.
O=C(Nc1ccccc1N1CCN(C(=O)c2ccc(Cl)cc2)CC1)c1cc(Br)ccc1Cl	4%	7.9µM*	?
O=C(c1cccc(F)c1)N1CCC2(CCCN(Cc3nccs3)C2)CC1	0%	4%	.
COC(=O)CN1C(=O)CSc2ccc(S(=O)(=O)Nc3c(C)cc(C)cc3C)cc21	-6%	15%	.
CCOc1cc(/C=C(/C#N)C(=O)Nc2ccc(O)cc2)cc(Br)c1O	-2%	-13%	7%
Cc1cc(Cc2cc(Cc3cc(C)cc(C(C)(C)C)c3O)c(C)cc2C)c(O)c(C(C)(C)C)c1	-7%	-29%	3%
COc1ccc(-c2nn(-c3ccccc3)cc2/C=N/n2cnnc2)cc1OC	-8%	?	-7%
COc1ccccc1/C=C/C=N/n1c(-c2ccc(C)cc2)n[nH]c1=S	-3%	10µM*	?
COC(=O)[C@H]1O[C@@H](c2cc(OC)c(C)c(OC)c2OCc2ccccc2)[C@H](C)[C@H]2O[C@@]12C	8%	2%	.
Cc1nn(Cc2ccc(C(=O)n3cccn3)o2)c(C)c1Br	-7%	1%	-3%
COc1ccc(N/C(N)=N/c2nc(CSc3ccc(Cl)cc3)cc(=O)[nH]2)cc1	-5%	-18%	11%
C=CCn1c(C)cc(C(=O)COC(=O)CNC(=O)c2ccccc2)c1C	25µM*	20µM*	-5%
Cc1oc2ncn(C)c(=O)c2c1C(=O)N1CCN(c2ccc(Cl)cc2)CC1	-2%	-1%	.
O=S(=O)(N/N=C1\CC(c2ccccc2)Oc2ccccc21)c1ccccc1 (configuration not stated)	-1%	-23%	-6%
COc1cccc(/C=N/NC(N)=S)c1OCc1cccc(Cl)c1	-24%	5µM*	19%
CCc1cc2c(=O)nc3n(c2s1)Cc1ccccc1/C3=C(/O)c1ccc(F)cc1	-1%	?	-4%
Cn1cccc1/C=C1\SC(=S)N(NC(=O)c2ccccc2Cl)C1=O	-10%	13%	6%
CCCCC(=O)Nc1ccc2nc(SCC(=O)N3CCc4ccccc43)sc2c1	-3%	-19%	.
Cc1snc2sc(C(=O)c3ccc(Br)cc3)c(N)c12	20µM*	16µM*	1%
SMILES	Cruzain inh Det	Cruzain inh noDet	NS1 function inh
CCN(Cc1ccccc1)C(=O)Cn1c(=O)oc2cc(S(=O)(=O)N3CCCCCC3)ccc21	4%	39%	.
CSCC[C@H](NC(=O)c1ccc(Cl)c([N+](=O)[O-])c1)c1nc2ccccc2[nH]1	14µM*	-9%	11%
COc1ccc(/C=C/c2nc(-c3ccccc3O)n(-c3ccccc3)n2)cc1	-6%	-13%	?
O=C1NC(=S)N/C1=C/c1cccc([N+](=O)[O-])c1	.	.	6%
NC(N)=Nc1nc(CSCC/C(N)=N\S(N)(=O)=O)cs1	25µM*	13µM*	.
O=C(O)CSC1=NCCN1	8%	0%	-3%
c1ccc2[nH]c(CSc3ncnc4c3oc3ccccc34)nc2c1	?	16µM*	-115%
CCOC(=O)C1=C(C)N=c2s/c(=C/c3ccco3)c(=O)n2C1c1cccc(OC)c1 (configuration not stated)	-29%	25µM*	?
COc1ccc(NS(=O)(=O)c2cc([N+](=O)[O-])ccc2N/N=C\c2c(C)[nH]c3ccccc23)cc1	2%	?	7%
O=C(O)Cc1c[nH]c2ccc(F)cc12	2%	2%	-4%
O=[N+]([O-])c1cccc(S(=O)(=O)c2ccc(N3CCCCC3)c([N+](=O)[O-])c2)c1	-7%	?	27%
O=C1OCCN1C(=O)[C@H]1[C@H](c2ccc([N+](=O)[O-])cc2)C(c2ccccc2)=NN1c1ccc(Br)cc1	-3%	14µM*	.
c1ccc(Cc2nnc3sc(Nc4ccccc4)nn23)cc1	1%	25µM*	7%[9.22 µM]
O=C(OC1Cc2c(O)cc(O)cc2OC1c1cc(O)c(O)c(O)c1)c1cc(O)c(O)c(O)c1 (configuration not stated)	-7%	-16%	.
CCOC(=O)C1=C(C)N=C2c3ccccc3C(=O)C2C1c1ccc(Cl)cc1 (configuration not stated)	-5%	-7%	21%
Cc1cc(N)ccc1N1CCCC1	?	16µM*	6%
CC1CCN(CC(=O)NCc2ccco2)CC1	.	.	0%
CCOC(=O)c1c(C)[nH]c(CCC(=O)Nc2ccc(N(CC)CC)cc2C)c1C	2%	-1%	.
CC1CCN(c2ccc(/C=N/n3nnnc3N)cc2[N+](=O)[O-])CC1	-1%	-10%	3%
COc1ccc(NCc2cc3cc4c(cc3n(CC(=O)Nc3ccc(C)cc3)c2=O)OCO4)cc1	-6%	20µM*	.
CCOCC(=O)Nc1nc2ccc(C)cc2s1	-4%	4%	-2%
Nc1ccccc1O.O.O=C(O)[C@H]1[O][Sb][O][C@H]1C(=O)O	1%	-2%	-3%
O=C(CCS(=O)(=O)c1cccs1)Nc1ccc(C(=O)Nc2cccc(Cl)c2)cc1	-11%	-25%	.
CCOc1cccc(-c2nnc3sc(-c4cc(OC)c(OC)cc4OC)nn23)c1	-4%	0%	?
O=C1c2cccc3c([N+](=O)[O-])ccc(c23)C(=O)N1c1ccccn1	-11%	-4%	-52%
CN1C(=O)/C(=C\c2ccco2)N=C1c1ccc(Cl)cc1Cl	.	.	8%
NS(=O)(=O)c1ccc(CCNC(=O)c2ccc3nc(Cc4ccccc4)oc3c2)cc1	-4%	12%	.
O=C(CCNS(=O)(=O)c1ccc2c(c1)CCCC(=O)N2)NCc1ccccc1Cl	-3%	-1%	.
Nc1ccc2ncccc2c1	2%	-7%	-4%
CCN1c2ccccc2-c2nc(SCC(=O)Nc3cccc(C(F)(F)F)c3)ncc2S1(=O)=O	-3%	-4%	.

Screening data deposited in PubChem BioAssay by National Center for Advancing Translational Sciences (NCATS).
